Source: PubChem BioAssay (National Center for Advancing Translational Sciences (NCATS))
Compounds with a hit are over-represented: about 12% of the library has one in this group of screens.
BAZ2B block: blocks human BAZ2B; Q9UIF8; AlphaScreen BAZ2B-H3K14Ac peptide displacement; Potency, µM (doses to about 114 µM), inactives show at the highest dose activity change, negative = inhibition, usual class: inhibitors; hit rate 4.4% among 360,000; note: % is set by controls: 0 for no effect and ±100 for the full control effect; nearly all actives have a fitted effect of over 60% in size
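BAZ2B (50 nM) with biotin-H3(5-23)K14Ac peptide (50 nM) in PBS pH 7.4, 0.01% Tween-20, preformed 30 min, then compound 30 min at room temperature; top concentration 110uM. AlphaScreen streptavidin donor/nickel chelate acceptor beads (10 ug/mL final), 20 min dark, signal read.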
TDP1 block: blocks human tyrosyl-DNA phosphodiesterase 1 | recombinant TDP1, AlphaScreen DNA substrate cleavage | Potency, µM (series often up to 130 µM), inactives show at the highest dose activity change, negative = inhibition, hits mostly inhibitors | hit rate 0.28% among 350,000; note: % is set by controls: 0 for no effect and ±100 for the full control effect; nearly all actives have a fitted effect of over 40% in size
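Recombinant human Tdp1 (E. coli-expressed, 1 nM final) preincubated with compounds 15 min at room temperature, then 5'-biotin/3'-phosphotyrosine-FITC DNA substrate (15 nM final) added for 5 min. AlphaScreen beads (10 ug/ml final) added 10 min; cleavage lowers signal.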
HP1b binding inh: blocks HP1-beta chromodomain binding to methylated histone tails; AlphaScreen HP1-beta / biotin-H3K9me3 peptide binding; Potency, µM (doses to about 114 µM), without a hit: top-dose activity change, negative = inhibition, actives largely listed as inhibitors; hit rate 0.56% among 390,000; note: nearly all actives have a fitted effect of over 70% in size
Target sequence (P83916 whole entry, looked up): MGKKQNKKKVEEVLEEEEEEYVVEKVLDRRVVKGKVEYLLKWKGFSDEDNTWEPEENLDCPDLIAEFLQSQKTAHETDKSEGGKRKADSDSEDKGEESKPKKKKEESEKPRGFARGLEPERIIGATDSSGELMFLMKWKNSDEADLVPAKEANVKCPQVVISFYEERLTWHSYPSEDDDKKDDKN
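AlphaScreen: HP1-beta (50 nM) preformed 30 min with biotin-H3(1-18)K9me3 peptide (50 nM) in PBS pH 7.4, 0.01% Tween-20. Compound added for 30 min at RT, then streptavidin donor/nickel chelate acceptor beads (10 ug/mL) for 30 min.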
Sfp PPTase inh: inhibitors of Bacillus subtilis Sfp phosphopantetheinyl transferase; Q9F4F7; Biochemical Sfp PPTase activity, qHTS; Potency, µM, inactives show largest response in the series, negative = inhibition, hits mostly inhibitors; hit rate 3.5% among 310,000;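 note: the enzyme is Sfp with the accession as filed and its product quenches rhodamine fluorescence; 0% = enzyme reaction without inhibitor and -100% = no enzyme wells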
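Fluorescence-quenching assay: 15 nM Sfp-PPTase preincubated 15 min at room temperature with compound, then 5 uM rhodamine-CoA and 12.5 uM BHQ-2-labelled YbbR peptide added. Fluorescence (ex 525/em 598 nm) read at start and after 30 min; difference gives rate.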
JMJD2A Tudor inh: inhibitors of human JMJD2A Tudor domain. AlphaScreen JMJD2A-Tudor / H3K4me3 peptide binding. hit rate 4.4% among 390,000. AID 504339. O75164. Potency, µM (titrated, usually from 114 µM), for inactives: top-dose activity change, negative = inhibition, hits mostly inhibitors; note: % is set by controls: 0 for no effect and ±100 for the full control effect; nearly all actives have a fitted effect of over 50% in size
G9a inh: inhibitors of human histone lysine methyltransferase G9a; Q96KQ7; G9a H3K9 monomethylation, AlphaScreen, 2 h; Potency, µM (titrated, usually from 102 µM), inactives show at the top dose activity, negative = inhibition, most hits filed as inhibitors; hit rate 8.8% among 350,000; note: % is set by controls: 0 for no effect and ±100 for the full control effect; nearly all actives have a fitted effect of over 75% in size
Target sequence (Q96KQ7 913-1193 limits assumed): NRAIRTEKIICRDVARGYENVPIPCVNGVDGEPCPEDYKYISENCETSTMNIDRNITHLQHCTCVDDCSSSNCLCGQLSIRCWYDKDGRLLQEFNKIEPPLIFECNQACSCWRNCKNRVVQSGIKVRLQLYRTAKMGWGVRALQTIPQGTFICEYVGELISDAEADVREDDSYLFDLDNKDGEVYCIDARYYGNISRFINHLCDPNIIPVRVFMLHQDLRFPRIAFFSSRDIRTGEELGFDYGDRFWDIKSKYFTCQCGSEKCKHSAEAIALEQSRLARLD
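Step 1: enzyme (final 20 nM) with compound, 15 min RT. Step 2: substrate peptide 500 nM and SAM 20 uM, 2 h RT. Step 3: anti-H3K9me1 antibody and AlphaScreen beads, 10 min, then plate read.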
The depositor's hits bear a star; [ ] = dose if it differs, or a comment. Calls come from the whole dose curve; as a rule, active = well fitted curve in the direction sought with a large enough effect; inconclusive = small, poorly fitted or top-dose-only effect, or another doubt; inactive = no such curve, though single readings can be large; an effect the other way counts as inactive or inconclusive. Potency is the fitted concentration of half-maximal effect.

Screening COc1ccc(NC(=O)C2CCN(C(=O)NC3CCCCC3)CC2)c(OC)c1 returned TDP1 block 2.1%, HP1b binding inh -20.5%, Sfp PPTase inh 17.4%, JMJD2A Tudor inh 79.4µM* and G9a inh -7.1%[59 µM].
For CC1=NN(c2ccccc2)C(=O)/C1=C/c1cc2cc(C)ccc2nc1N1CCCCC1 the results were BAZ2B block 8.91µM*, TDP1 block 8.3%, Sfp PPTase inh -23.9% and G9a inh -15.1%[0.0925 µM].
For COc1ccc(CCNS(=O)(=O)c2cc3c4c(c2)CCN4C(=O)CC3)cc1 the results were BAZ2B block -0.9%, TDP1 block -8.6%[0.505 µM], HP1b binding inh 12.8%, JMJD2A Tudor inh -15.2% and G9a inh -43.3%.
`CN(C)c1ccc(CNC(=O)c2ccc3c(c2)N(C)C(=O)C2CCCCN32)cc1` (centres undefined) gave BAZ2B block 44.7µM*, TDP1 block 5.3%, HP1b binding inh -2.2%[57 µM], JMJD2A Tudor inh 44.7µM* and G9a inh 17.8µM*.
`O=C(OCC#CCSc1nnc(-c2cccc3ccccc23)o1)c1cnc[nH]1` gave BAZ2B block inconclusive, TDP1 block 3.0%, HP1b binding inh 17.0%, JMJD2A Tudor inh -34.3% and G9a inh -4.0%[12.7 µM].
Screening Cc1onc(-c2ccccc2)c1C(=O)N1CCCC(C(F)(F)F)C1 (centres undefined) returned BAZ2B block -5.4%, TDP1 block -0.5%, HP1b binding inh 34.3%, Sfp PPTase inh 20.1%, JMJD2A Tudor inh -0.7% and G9a inh 20.2%.
COc1cc(C2CC(=O)Oc3c(C(CCN4CCOCC4)c4ccc(N(C)C)cc4)c(OC)cc(OC)c32)cc(OC)c1OC (centres undefined) was read as BAZ2B block 44.7µM*, TDP1 block 23.8%, HP1b binding inh inconclusive, Sfp PPTase inh 1.0%, JMJD2A Tudor inh 39.8µM* and G9a inh inconclusive.
Screening O=C(CSc1nnc(-c2ccc(S(=O)(=O)N3CCCC3)cc2)o1)NCc1ccco1 returned BAZ2B block 50.1µM*, TDP1 block -1.0%, HP1b binding inh 45.5%, Sfp PPTase inh inconclusive, JMJD2A Tudor inh -27.6% and G9a inh inconclusive.
Screening COc1ccc(S(=O)(=O)Nc2c(C(=O)O)[nH]c3ccc(OC)cc23)cc1 returned BAZ2B block inconclusive, TDP1 block 9.6%, HP1b binding inh -30.1%, Sfp PPTase inh -29.9%, JMJD2A Tudor inh 20µM* and G9a inh 7.94µM*.
CN1/C(=C/C2CC(=O)N(c3ccc([N+](=O)[O-])cc3)C2=O)C(C)(C)c2ccccc21 (centres undefined) was read as BAZ2B block inconclusive, TDP1 block 7.8%, HP1b binding inh -2.6%, Sfp PPTase inh 44.7µM*, JMJD2A Tudor inh inconclusive and G9a inh inconclusive.
For C=CCn1cnnc1SCC(=O)Nc1cccnc1Cl the results were BAZ2B block -3.7%, TDP1 block 3.1% and G9a inh inconclusive.
`CC(C)(C)c1ccccc1OCC(=O)Nc1ccccc1C(=O)NCc1cccnc1` gave BAZ2B block -28.4%, TDP1 block 10.1%, HP1b binding inh 18.9%, Sfp PPTase inh 8.0%, JMJD2A Tudor inh -26.7% and G9a inh -15.0%.
CNC(=S)N/N=C(\C)c1cccc([N+](=O)[O-])c1 was read as BAZ2B block 50.1µM*, TDP1 block 2.7%, HP1b binding inh -7.7%, Sfp PPTase inh 56.2µM*, JMJD2A Tudor inh -23.3% and G9a inh inconclusive.
Screening Cc1nc2sccn2c(=O)c1S(=O)(=O)N1CCN(c2ccc(F)cc2)CC1 returned BAZ2B block 5.8%, TDP1 block -2.6%, HP1b binding inh 11.0%, Sfp PPTase inh 12.6%, JMJD2A Tudor inh -18.4% and G9a inh -4.2%.
